ADAM10 inh: inhibits human ADAM10. O14672. recombinant ADAM10, EDANS/DABCYL FRET peptide cleavage, 3 h. inhibition, % at 7 µM. 0.62% of 370,000 active;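 active = inhibition above a per-campaign cutoff equal to the mean of compounds falling between control-based bounds plus 3 SD, cut at about 20% in these data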;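 note: 0% = DMSO wells while the 100% control is not disclosed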
NPR2 activator: GC-B (human) receptor activation; activation, % at 10 µM; P20594; HEK293-GC-B cells, CNP EC30, cGMP TR-FRET; 0% at EC30 CNP, 100% saturating CNP; 0.11% of 370,000 active;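 active = activation at 10 µM reaching about 35% in either raw or pattern-adjusted values, limit read from the data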
Target sequence (P20594 whole entry, looked up): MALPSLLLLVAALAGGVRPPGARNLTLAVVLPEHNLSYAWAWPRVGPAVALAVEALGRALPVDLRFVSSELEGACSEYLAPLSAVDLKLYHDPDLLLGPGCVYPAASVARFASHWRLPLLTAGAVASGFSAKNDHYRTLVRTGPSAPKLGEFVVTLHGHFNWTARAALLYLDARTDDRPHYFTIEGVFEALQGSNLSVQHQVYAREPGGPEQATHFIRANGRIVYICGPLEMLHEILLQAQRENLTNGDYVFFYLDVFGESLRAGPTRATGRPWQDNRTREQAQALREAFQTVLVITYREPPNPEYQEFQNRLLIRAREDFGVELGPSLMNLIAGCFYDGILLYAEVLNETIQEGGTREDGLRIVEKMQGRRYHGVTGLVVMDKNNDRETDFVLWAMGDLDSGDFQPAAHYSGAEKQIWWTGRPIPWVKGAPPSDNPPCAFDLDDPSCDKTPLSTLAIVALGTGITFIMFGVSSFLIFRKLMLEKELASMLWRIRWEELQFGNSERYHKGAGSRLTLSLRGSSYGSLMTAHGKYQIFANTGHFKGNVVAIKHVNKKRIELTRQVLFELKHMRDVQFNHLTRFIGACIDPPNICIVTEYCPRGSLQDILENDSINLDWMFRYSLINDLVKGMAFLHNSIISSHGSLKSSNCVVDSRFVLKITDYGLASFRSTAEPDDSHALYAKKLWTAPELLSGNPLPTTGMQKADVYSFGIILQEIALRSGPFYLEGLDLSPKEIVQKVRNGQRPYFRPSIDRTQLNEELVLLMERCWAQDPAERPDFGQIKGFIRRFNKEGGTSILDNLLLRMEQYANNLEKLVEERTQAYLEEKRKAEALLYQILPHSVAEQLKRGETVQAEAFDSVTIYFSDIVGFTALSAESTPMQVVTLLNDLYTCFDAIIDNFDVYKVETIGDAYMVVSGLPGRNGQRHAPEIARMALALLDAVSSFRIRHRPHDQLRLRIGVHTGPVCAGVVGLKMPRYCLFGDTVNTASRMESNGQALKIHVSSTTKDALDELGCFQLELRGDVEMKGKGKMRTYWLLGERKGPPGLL
ADAM17 inh: inhibits human ADAM17; recombinant ADAM17, EDANS/DABCYL FRET peptide cleavage; inhibition, % at 6.95 µM; 0.83% of 370,000 active; AID 720648;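 active = inhibition above the mean of compounds lying between control limits plus 3 SD, set per campaign, cut at about 8.5% in these data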;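 note: 0% = DMSO-only wells as the low control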
FAS TE block: blocks the thioesterase domain of human fatty acid synthase. inhibition, % at 15 µM. 0.67% of 360,000 active. recombinant FAS-TE, OMFH fluorogenic substrate, fluorescence endpoint. P49327;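 active = compounds whose normalised, plate-corrected inhibition of enzyme fluorescence in the single-dose primary screen is 50% or more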;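 note: 0% = DMSO with enzyme and 100% = substrate without enzyme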
GC-A act: GC-A (human) enzyme activation; P16066; HEK293 GC-A cells, cGMP TR-FRET, EC30 ANP; 0% at EC30 ANP, 100% saturating ANP; activation, % at 10 µM; 0.14% of 370,000 active; AID 1671463; in the data active = activation above about 40%
ADAM10 counter: ADAM10 inhibition, counter-screen for ADAM17 exosite hits; shares compounds with ADAM17 inh; recombinant ADAM10, EDANS/DABCYL FRET peptide cleavage, 3 h; inhibition, % at 6.95 µM; 47% of 2,900 active;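 active = mean inhibition over the triplicate runs exceeds the activity threshold set in the earlier primary screen, cut at about 20% in these data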;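 note: 0% = DMSO wells and 100% = marimastat wells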
ADAM17 confirm: confirmation of inhibitors of human ADAM17. shares compounds with ADAM17 inh. recombinant ADAM17, EDANS/DABCYL QFRET peptide cleavage. inhibition, % at 6.95 µM. 65% of 2,900 active;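 active = mean inhibition across replicates above the hit cutoff set in the primary screen, cut at about 8.5% in these data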;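 note: 0% = DMSO wells and 100% = marimastat wells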
Starred values were filed as active, the others as inactive; i = inactive; . = not tested or not shown. The list is not random: actives were taken first. Their share in the collection is about 2%.

SMILES	ADAM10 inh	NPR2 activator	ADAM17 inh	FAS TE block	GC-A act	ADAM10 counter	ADAM17 confirm
COC(=O)CN1C(=S)N(c2ccc(F)cc2)C(=O)C1CC(=O)Nc1ccc(F)cc1 (centres undefined)	1	1	-4	8	-1	.	.
CC(=O)N1CCN(c2ccc(N3CCN(C(C)=O)[C@H](C)C3)c(C)c2)[C@@H](C)C1	-5	6	-1	.	-2	.	.
Cc1cccc(C(C#N)c2nc3ccccc3nc2C(F)(F)F)c1 (centres undefined)	18	-2	8.7*	14	-5	10	4
COc1ccc(CN(CCN2CCOCC2)C(=O)c2cccc(F)c2)cc1OC	-8	-5	1	.	2	.	.
COc1ccc(S(=O)(=O)NN(C)c2ncc(C(F)(F)F)cc2Cl)cc1	-8	-1	9.4*	0	3	7	6
Nc1nc(N(Cc2ccccc2)Cc2ccccc2)nc(C(F)(F)F)n1	17	3	9.1*	27	-6	9	8.9*
COc1ccc(C(O)c2nc(-c3cccc(F)c3)cs2)cc1 (centres undefined)	18	2	9.9*	12	2	2	2
COc1ccc(N(C(=O)C2COc3ccccc3O2)C(C(=O)NC2CCCCC2)c2ccccc2)cc1OC (centres undefined)	-4	-2	-2	15	-7	.	.
CCOC(=O)[C@@]12CN(C(=O)OC(C)(C)C)CC=C1N(Cc1ccc(OC)cc1)C(=O)[C@H]2CC(=O)NCCC(C)C	2	4	1	.	-4	.	.
CCCCCCC12C(=Cc3cc4c(cc31)OCCO4)c1cc(OC)c(OC)cc1C(CC(=O)O)N2C(=O)OC (centres undefined)	i	2	-381	.	-2	.	.
C=CCC[C@H](Cc1ccc(F)cc1)C(=O)OC[C@@H](NC(=O)[C@@H](CC=C)CC(=O)N(CCO)Cc1ccccc1)C(C)(C)C	19	-8	12*	7	-9	38*	19*
COc1ccc([C@H]2C[C@H](n3cc(COC(=O)c4ccccc4)nn3)[C@@H](O)CN2Cc2cccs2)cc1	11	5	12*	14	-3	32*	14*
COC(=O)[C@]12C[C@H](CC(=O)NCc3ccc(C)o3)C(=O)N(Cc3ccccc3)C1=C[C@H](C1CCCC1)O[C@@H]2C	9	-5	12*	.	-7	10	7
O=C(Nc1nc(-c2ccccc2)cs1)C1COc2ccccc2O1 (centres undefined)	12	-11	14*	21	-1	44*	14*
CCOc1c(OC(C)=O)ccc(/C=C/c2ccc3cccc(OC)c3n2)c1[N+](=O)[O-]	16	7	9.0*	33	4	24*	16*
C=CCC[C@@H](Cc1ccc(F)cc1)C(=O)OC[C@H](Cc1c[nH]c2ccccc12)NC(=O)[C@@H](CC=C)CC(=O)N[C@H](CO)Cc1ccccc1	3	-12	-1	8	-12	.	.
O=Cc1ccc(Oc2cc(-c3ccccc3)nc(-c3ccccc3)n2)cc1	-5	-5	-4	29	-5	.	.
CCC(=O)Nc1nc(CC(=O)Nc2ccccc2OC)cs1	8	-6	-5	-4	-1	.	.
CCS(=O)(=O)c1ncc(Cl)c(C(=O)Nc2ccccc2OC)n1	-1	-2	-2	15	36	.	.
COc1ccc(-c2csc(C(O)c3ccc(OC)cc3)n2)cc1 (centres undefined)	-16	1	-2	12	7	.	.
CCN1Cc2nnn(Cc3ccccc3)c2-c2ccccc2S1(=O)=O	2	4	1	.	1	.	.
CCOC1=C2CN(S(=O)(=O)c3ccc(C)cc3)[C@H](c3ccccc3)C[C@@H]2N(S(C)(=O)=O)[C@H](c2ccccc2)C1	0	1	0	48	0	.	.
CCOC(=O)N1CCN(C(=O)C[C@H]2C[C@@]3(C(=O)OC)C(=C[C@H](C4CCCC4)O[C@@H]3C)N(Cc3ccco3)C2=O)CC1	-6	-2	-3	.	-7	.	.
Cc1cc(Cl)ccc1OCCCC(=O)N1CCN(S(=O)(=O)c2ccccc2)CC1	13	-9	9.9*	27	-4	30*	16*
Cc1ccc(C)c2sc(NC(=O)CN3C(=O)CCC3=O)nc12	-1	-3	-4	-2	7	.	.
SMILES	ADAM10 inh	NPR2 activator	ADAM17 inh	FAS TE block	GC-A act	ADAM10 counter	ADAM17 confirm
O=c1cc(-c2ccc(O)cc2)oc2cc(O)cc(O)c12	-7	-1	-3	3	-2	.	.
CC(C)(C)OC(=O)N(Cc1ccccc1)Cc1ccccc1OCc1ccc(NC(=O)C2CCC2)cc1	8	0	13*	14	1	13	11*
CC(C)(C)c1ccc(S(=O)(=O)N2CCC(C(=O)NCCC3=CCCCC3)CC2)cc1	7	-3	3	.	-4	.	.
CC(C)CNC(=S)NC1CC2CCCC(C1)N2Cc1cccs1 (centres undefined)	8	3	12*	-9	0	11	7
CCC1Sc2ccc(S(=O)(=O)Nc3cc(OC)cc(OC)c3)cc2NC1=O (centres undefined)	5	-2	0	0	-3	.	.
Cc1cccc(NC(=O)c2nc[nH]c2C(=O)NCCCNC(=O)c2[nH]cnc2C(=O)Nc2cccc(C)c2)c1	0	-15	3	1	-15	.	.
Oc1ccc(C[C@H]2CNC(=S)N2CC2CCCN2C[C@H](Cc2ccccc2)N2C[C@H](Cc3ccc(O)cc3)N(CCc3ccccc3)C2=S)cc1 (some centres undefined)	19	-1	10*	-92	1	44*	22*
COc1cc2cc(Br)cc(Br)c2nc1C	13	2	10*	17	12	21*	13*
CCCSc1nsc(NC(=O)CCC)n1	10	-2	9.2*	-3	1	4	3
CCCN(CC1CC1)C(=O)CNc1nnnn1-c1ccccc1	1	-5	1	.	1	.	.
COc1ccc([N+](=O)[O-])cc1NC(=O)C(C)OC(=O)Cc1ccc(OC)c(OC)c1 (centres undefined)	-7	2	-2	8	4	.	.
O=C1c2cccc(OCC(=O)N3CCCc4ccccc43)c2CCN1Cc1ccc(Br)cc1	17	4	9.7*	16	3	10	12*
O=[N+]([O-])c1ccc(Cl)c(C2Nc3cccc4cccc(c34)N2)c1	32*	-4	11*	45	-8	17	10*
C=CCn1c(N(C)C)nc2c1c(=O)[nH]c(=O)n2C	14	-3	9.8*	-9	-1	-18	-4
COC(=O)c1cc2c(c3c4cc(C)ccc4n(S(=O)(=O)c4ccc(OC)cc4)c13)C(=O)N(Cc1ccccc1)C2	-2	1	-5	.	-2	.	.
COc1ccc(Cn2ccc3ccc(-c4ccc5ccn(C(=O)c6ccc(C)cc6)c5c4)cc32)cc1	-29	-7	-7	.	-2	.	.

Screening data as filed in PubChem BioAssay.
